Experimental data from PubChem BioAssay AID1345085 (National Center for Advancing Translational Sciences (NCATS), 2018).
Results filed as inconclusive are left out. Calls of active or inactive are those of the source. Calls come from the whole dose curve; as a rule, active = well fitted cell-killing curve with a large enough effect; inconclusive = small, poorly fitted or top-dose-only effect, or effect the other way; inactive = no such curve, though single readings can be large or run the other way.

System: C33A
Experiment: Confirmatory qHTS for gynecologic anti-cancer compounds from libraries of approved drugs and bioactive compounds; note: nearly all actives have a fitted effect of over 55% in size
Conditions: gynecologic cancer cell panel viability, ATPlite luminescence, 48 h; series mostly up to 57.6 µM; activity change, negative = viability loss: at the top concentration
Text: National Center for Advancing Translational Sciences [NCATS] Assay Overview: Chemotherapeutic drug responses vary from cancer to cancer and from patient to patient. These variations could be caused by a number of factors including patient genomic background, tumor mutations, tumor heterogeneity, and aspects of drug treatment. Chemotherapeutic drug resistance is also a common issue and can lead to ineffective treatment and patient death. Here we have profiled the cell killing effects of thousands of compounds to characterize the responses in three gynecological cancers, identify cancer-selective compounds, and understand the diversity of responses to these compounds from pan-cancer suppressors to single cell line selective compounds. In this assay, we screened a 7,914 compound drug library that included approved drug and bioactive compounds in six ovarian, three cervical, and two placental cancer cell lines using the ATPlite assay for cell viability. ATPlite is a luminescence based assay reliant on the conversion of a luciferase substrate to light in the presence of ATP. As a cytotoxic compound will suppress growth and decrease the number of cells, the concentration of ATP will decrease, and less light signal will be detected in the well. Hits were selected from the primary screen for follow-up confirmation. For the confirmation screens, the ovarian cancer cell lines included CAOV-3, SK-OV-3, SW 626, ES-2, PA-1, and TOV-21G. The cervical cancer cell lines included HeLa, Ca Ski, and C-33 A. The placental cancer cell lines included JEG-3 and JAR. HEK 293T cells were used as the control cell line to determine the selectivity index. The ATPlite assay was used to determine the IC50 values.
Assay Protocol Summary: 1,000 cells in 4 uL of media were dispensed into white, solid bottom 1536-well plates using a Multidrop Combi (Thermo Scientific). The Assay plates were incubated for 16 hours at 37 C with 5% CO2 in assay plates, followed by the addition of 23 nL of DMSO or drug dissolved in DMSO. . Each compound was assayed in 11 concentrations (1:3 dilution) from 57.5 uM to 0.977 nM, using the automated Wako 1536 Pin Tool workstation and incubated at 37 C with 5% CO2 48 hours. 4 uL of ATPlite, the ATP monitoring reagent, was then added to the each well of the assay plates using the Multidrop Combi reagent dispenser followed by incubation for 15 minutes at room temperature. The resulting luminescence was measured using the ViewLux plate reader.
% is set by controls: 0 for no effect and ±100 for the full control effect; potency is the fitted concentration of half-maximal effect.

SMILES | activity change, negative = viability loss | Potency
CCCC(=O)O[C@]1(C(=O)CCl)[C@@H](C)C[C@H]2[C@@H]3CCC4=CC(=O)C=C[C@]4(C)[C@@]3(F)C(=O)C[C@@]21C | -1.58% (inactive) | 
COc1ccc2c(c1)c(CC(=O)O)c(C)n2C(=O)c1ccc(Cl)cc1 | 20.9% (inactive) | 
CN(C)C1CCN(C(=O)c2ccc(NC(=O)Nc3nc(N4CCOCC4)nc(N4CCOCC4)n3)cc2)CC1 |  | 0.172 µM (active)
CC(C)(C(=O)NCC(F)(F)C(F)(F)F)C(=O)NC1C(=O)Nc2ccccc2-c2ccccc21 (stereo not given) | -11% (inactive) | 
CN(C)CCC(CSc1ccccc1)Nc1ccc(S(=O)(=O)NC(=O)c2ccc(N3CCN(Cc4ccccc4-c4ccc(Cl)cc4)CC3)cc2)cc1[N+](=O)[O-] (stereo not given) | 5.88% (inactive) | 
N#CC1(c2cccc(C(=O)Nc3cc(Oc4ccc5nc(NC(=O)C6CC6)sc5n4)ccc3F)c2Cl)CC1 | -24.7% (inactive) | 
COc1ccc(CCC(=O)c2c(O)cc(O[C@@H]3O[C@H](CO)[C@@H](O)[C@H](O)[C@H]3O[C@@H]3O[C@@H](C)[C@H](O)[C@@H](O)[C@H]3O)cc2O)cc1O | 11.6% (inactive) | 
COc1cc(Nc2ncc3c(n2)-c2ccc(Cl)cc2C(c2c(F)cccc2OC)=NC3)ccc1C(=O)O | -3.21% (inactive) | 
COc1cc(Nc2c(C#N)cnc3cc(OCCCN4CCN(C)CC4)c(OC)cc23)c(Cl)cc1Cl |  | 27.3 µM (active)
O=c1c2ccccc2nc2n1CCc1c-2[nH]c2ccccc12 | 17.7% (inactive) | 
Cc1cc(SCc2sc(-c3ccc(C(F)(F)F)cc3)nc2C)ccc1OCC(=O)O | -0.815% (inactive) | 
CCCCc1oc2ccccc2c1C(=O)c1cc(I)c(OCCN(CC)CC)c(I)c1 |  | 70.8 µM (active)
CC(C)C[C@H](NC(=O)[C@H](CCc1ccccc1)NC(=O)CN1CCOCC1)C(=O)N[C@@H](Cc1ccccc1)C(=O)N[C@@H](CC(C)C)C(=O)[C@@]1(C)CO1 |  | 6.11 µM (active)
O=C(/C=C/c1cccc(S(=O)(=O)Nc2ccccc2)c1)NO |  | 2.98 µM (active)
COc1ccccc1N1CCN(CC(O)COc2cccc3ccccc23)CC1 (stereo not given) | -21.7% (inactive) | 
Cc1cc(Nc2cc(N3CCN(C)CC3)nc(Sc3ccc(NC(=O)C4CC4)cc3)n2)n[nH]1 | -16.6% (inactive) | 
Cn1c(=O)c(F)c(Nc2ccc(I)cc2F)c2c(=O)n(CC(O)CO)cnc21 (stereo not given) | -20.6% (inactive) | 
C#C[C@]1(O)CC[C@H]2[C@@H]3CCC4=CC(=O)CC[C@@H]4[C@H]3CC[C@@]21CC | -1.35% (inactive) | 
Nc1ccn([C@@H]2O[C@H](CO)[C@@H](O)C2(F)F)c(=O)n1 |  | 0.0172 µM (active)
OCCNC1CCCc2c1[nH]c1ccc(-c3ccccc3)cc21 (stereo not given) |  | 17.2 µM (active)

SMILES | activity change, negative = viability loss | Potency
COC(C(=O)N1Cc2[nH]nc(NC(=O)c3ccc(N4CCN(C)CC4)cc3)c2C1)c1ccccc1 (stereo not given) | 1.61% (inactive) | 
C[C@]12CCC(=O)C=C1CC[C@@H]1[C@@H]2[C@@H](O)C[C@@]2(C)[C@H]1CC[C@]2(O)C(=O)CO | 0.835% (inactive) | 
Fc1cc(-c2cccc3ncc(-c4cnn(C5CCNCC5)c4)nc23)cc(F)c1CN1CCOCC1 |  | 24.3 µM (active)
CC1=C(/C=C/C(C)=C/C=C/C(C)=C/C(=O)Nc2ccc(O)cc2)C(C)(C)CCC1 |  | 3.85 µM (active)
COc1ccc2cc3[n+](cc2c1OC)CCc1cc2c(cc1-3)OCO2 | -16% (inactive) | 
Cc1cc(CN2CCN(c3c(Br)cnc4nc(-c5ccc(N6CCN(C)CC6)cc5)[nH]c34)CC2)no1 |  | 24.3 µM (active)
O=c1[nH]c(=O)n([C@H]2C[C@H](O)[C@@H](CO)O2)cc1F |  | 2.17 µM (active)
CC(C)[C@@H](CS(=O)(=O)C(C)C)N1C(=O)[C@@](C)(CC(=O)O)C[C@H](c2cccc(Cl)c2)[C@H]1c1ccc(Cl)cc1 | 0.0552% (inactive) | 
CC(C)n1nc(-c2cc3cc(O)ccc3[nH]2)c2c(N)ncnc21 |  | 3.06 µM (active)
CC(Oc1ccc2[nH]nc(/C=C/c3cnn(CCO)c3)c2c1)c1c(Cl)cncc1Cl (stereo not given) | 11.8% (inactive) | 
c1nc2nc(Nc3ccc(N4CCOCC4)cc3)nc(NC3CCCCC3)c2[nH]1 | -6.39% [at 19.5 µM] (inactive) | 
O=C(O)c1ccc(Nc2ncc3c(n2)-c2ccc(Cl)cc2C(c2c(F)cccc2F)=NC3)cc1 | -8.05% (inactive) | 
CS(=O)(=O)c1ccc(-c2cnc(N)c(C(=O)Nc3ccccc3)n2)cc1 | -5.61% (inactive) | 
COc1ccc2c(c1OC)C(=O)O[C@@H]2[C@H]1c2c(cc3c(c2OC)OCO3)CCN1C | 11.5% (inactive) | 
Cc1cc(Nc2nc(N[C@@H](C)c3ccc(F)cc3)c(C#N)cc2F)n[nH]1 | -15% (inactive) | 
CC[C@H](Nc1ncnc2nc[nH]c12)c1nc2cccc(F)c2c(=O)n1-c1ccccc1 | -0.528% [at 10.7 µM] (inactive) | 
CCS(=O)(=O)c1cccc(-c2cc(C(=O)NC3CCN(C)CC3)c(C)c3[nH]c4ncc(C)cc4c23)c1 |  | 5.34 µM (active)
O=C1NC(=O)C(c2cnc3ccccn23)=C1c1cn2c3c(cccc13)CN(C(=O)N1CCOCC1)CC2 | -0.13% (inactive) | 
COc1cc(C(=O)N2CCC(N3CCN(C)CC3)CC2)ccc1Nc1ncc2c(n1)N(C)c1ccccc1C(=O)N2C | -2.45% (inactive) | 
Nc1ccc(-c2ccc3ncc4ccc(=O)n(-c5cccc(C(F)(F)F)c5)c4c3c2)cn1 |  | 0.172 µM (active)
